From PubChem BioAssay AID689 (Sanford-Burnham Center for Chemical Genomics, 2007)
Out of some 62,000 compounds screened, about 80 (0.1%) were called active. No rule for the calls is given here. The list is a sample of the results. Results with a measured potency or affinity are listed apart.

target: Ephrin type-A receptor 4 (Mus musculus) (UniProt Q03137); experiment: inhibitors of EphA4 binding to KYL peptide, primary screen, biochemical, colorimetric, mouse EphA4 (AID 689); details: EphA4-AP binding to KYL peptide, pNPP A405, at 10 µM, hits give high values
Sequence (Q03137 whole entry, looked up): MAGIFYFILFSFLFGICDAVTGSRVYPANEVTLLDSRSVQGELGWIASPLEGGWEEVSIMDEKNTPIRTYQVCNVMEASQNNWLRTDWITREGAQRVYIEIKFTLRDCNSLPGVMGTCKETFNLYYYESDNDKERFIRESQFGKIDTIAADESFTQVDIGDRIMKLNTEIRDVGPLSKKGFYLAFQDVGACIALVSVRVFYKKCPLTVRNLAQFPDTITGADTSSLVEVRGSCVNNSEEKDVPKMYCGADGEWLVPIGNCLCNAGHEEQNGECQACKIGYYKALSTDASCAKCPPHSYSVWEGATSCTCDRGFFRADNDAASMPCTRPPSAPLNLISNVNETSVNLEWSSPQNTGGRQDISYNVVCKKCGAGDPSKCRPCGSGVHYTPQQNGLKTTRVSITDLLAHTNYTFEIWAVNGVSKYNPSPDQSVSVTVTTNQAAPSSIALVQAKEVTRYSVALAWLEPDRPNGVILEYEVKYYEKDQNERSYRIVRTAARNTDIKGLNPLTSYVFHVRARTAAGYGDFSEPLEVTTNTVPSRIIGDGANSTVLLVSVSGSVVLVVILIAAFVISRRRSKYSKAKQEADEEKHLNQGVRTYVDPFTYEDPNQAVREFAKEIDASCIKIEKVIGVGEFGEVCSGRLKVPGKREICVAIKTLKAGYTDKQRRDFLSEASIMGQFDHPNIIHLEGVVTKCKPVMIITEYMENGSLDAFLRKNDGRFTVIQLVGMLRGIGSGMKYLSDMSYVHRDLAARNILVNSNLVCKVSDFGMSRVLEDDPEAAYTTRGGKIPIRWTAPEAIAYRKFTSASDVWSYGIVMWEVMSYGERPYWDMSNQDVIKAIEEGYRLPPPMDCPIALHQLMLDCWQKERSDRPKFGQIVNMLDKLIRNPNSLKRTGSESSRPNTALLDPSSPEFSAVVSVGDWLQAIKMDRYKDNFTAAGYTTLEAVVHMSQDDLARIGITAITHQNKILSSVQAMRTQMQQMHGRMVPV

inhibition, inactive:
O=c1oc2ccccc2c(O)c1/C=N/c1ccccn1 -4.8%
Oc1c(/C=N/c2ncn[nH]2)ccc2ccccc12 -0.6%
Cc1ccc(CNC(=O)C2CCCCC2C(=O)O)cc1 (stereo not drawn) -8.9%
COc1cc(C(=O)Nc2c(-c3ccccc3)c3cc(Br)ccc3[nH]c2=O)cc(OC)c1OC -0.5% [this sample at 5 µg/mL]
COc1ccc(OC)c(NC(=O)Cn2c(-c3ccc(Cl)cc3)noc2=O)c1 -3.5%
CCCC(=O)N1CCN(c2ccc(NC(=O)c3ccccc3)cc2)CC1 -0.5%
COc1ccc(NC(=O)CN2C(=O)C(C)Oc3ccccc32)cc1 (stereo not drawn) -3%
O=CNCCCc1nc2ccccc2n1Cc1ccccc1 7.7%
CCn1c2ccccc2c2nc3cc(S(=O)(=O)N4CCOCC4)ccc3nc21 32.3%
O=[N+]([O-])c1cccc(S(=O)(=O)N2CCOCC2)c1 2.9% [this sample at 5 µg/mL]
COc1ccc(CCNC(=O)c2ccc3nc(-c4ccco4)c(-c4ccco4)nc3c2)cc1OC 24.1%
O=C(NC1CCCC1)c1ccc2nc(-c3ccco3)c(-c3ccco3)nc2c1 18.8%
O=C(NCc1ccccc1)c1ccc2nccnc2c1 -12.5%
O=C(NCc1ccccc1)c1cccc(NC(=O)c2ccco2)c1 -2.1%
CCOC(=O)N1CCC(NC(=O)c2cc(C)c3c(C)nn(-c4ccccc4)c3n2)CC1 -3.2%
COc1c(Cl)cc(C(=O)Nc2cccc3ccccc23)cc1Cl -13.9% [this sample at 5 µg/mL]
CCc1nc(SCc2nc3ccccc3[nH]2)c2oc3ccccc3c2n1 12.7%
Cc1sc(NC(=O)CN(C)C2CCCCC2)nc1-c1ccc2c(c1)CCN2S(=O)(=O)c1ccccc1 -7%
O=C(Cc1ccc(F)cc1)Nc1ccccc1Br -10% [this sample at 5 µg/mL]
CCOC(=O)c1c(C)oc2ccc(OC(=O)c3ccccc3OC)cc12 -1% [this sample at 5 µg/mL]
CCOC(=O)c1cc(OC(=O)c2ccccc2)n(-c2ccccc2)n1 0.3%
Cc1onc(-c2ccccc2Cl)c1C(=O)Nc1ccccc1N1CCOCC1 4%
Cc1nn(-c2ccc(Cl)cc2)c2sc(C(=O)N3CCN(C(=O)c4ccco4)CC3)cc12 -24.1%
CCCCc1nnc(SCc2ccc(OCC)cc2)n1N -2.2%
COc1cc2[nH]c3c(N4CCC(C(N)=O)CC4)ncnc3c2cc1OC -14.4%
CSc1nc(NCc2ccco2)c2sc3nc(C(C)C)c4c(c3c2n1)CC(C)(C)OC4 -8.5%
CSc1nc(N2CCN(CCO)CC2)c2sc3nc(-c4ccco4)c4c(c3c2n1)CCC4 -2.2%
CSc1nc(N(C)CCO)c2sc3nc(-c4ccco4)c4c(c3c2n1)CCC4 46.9%
CCSc1ncnc2c1sc1nc(-c3ccco3)c3c(c12)CC(C)(C)OC3 -1.2%
COC(=O)c1c(C)oc2ccc(OCc3ccccc3Br)cc12 -1.2% [this sample at 5 µg/mL]
CC1CCN(c2cc(N3CCOCC3)c([N+](=O)[O-])cc2F)CC1 17.1%
Cn1nc(-c2ccccc2)c2nc3ccccc3nc21 45.4%
CCCn1cnc2c(c1=O)c1nc3ccccc3nc1n2CCc1ccccc1 -9.5%
CCCCn1c2nc3ccccc3nc2c2c(=O)n(C(C)CC)cnc21 (stereo not drawn) 0.6%
CCCCCn1c2nc3ccccc3nc2c2c(=O)n(CC(C)C)cnc21 -9.1%
c1ccc(-c2nc(-n3nc4ccccc4n3)nc3ccccc23)cc1 -3.4%
CCCCn1c2nc3ccccc3nc2c2c(=O)n(CCC)cnc21 -2.2%
CCCn1nc(NS(=O)(=O)c2ccccc2)c2cc3ccccc3nc21 -10.6%
CCCCCn1c(N)c(C#N)c2nc3ccccc3nc21 0.7%
COc1cc(NC(=O)c2cnn3c2NC(c2ccc(Br)cc2)CC3C(F)(F)F)cc(OC)c1OC (stereo not drawn) -4.6% [this sample at 5 µg/mL]
COc1ccc(-c2c(C(C)=O)c(C)nc3sc4c(c23)NC(c2ccccc2)NC4=O)cc1 (stereo not drawn) -23.5%
CC1(C)CC(=O)C2=C(C1)N(Cc1ccco1)C(=O)NC2(C(F)(F)F)C(F)(F)F -8.1%
Oc1ccc(N2CCN(c3ncnc4sc5c(c34)CCC5)CC2)cc1 -17.1%
COc1ccccc1CNC(=O)c1oc2ccc(S(=O)(=O)N3CCCC3)cc2c1C 2.1%
Cc1[nH]n(CCC#N)c(=O)c1CC(=O)N1CCN(c2ccccc2)CC1 -10.6%
O=C(Nc1ccc2nn(-c3ccccc3)nc2c1)c1ccc(Cl)c([N+](=O)[O-])c1 -18.3% [this sample at 5 µg/mL]
CCOC(=O)C(C)(C)C(=O)C(C)(C)C(O)c1ccccn1 (stereo not drawn) -7.7%
CC(C)Cn1c(N)c(C(=O)CSc2nnnn2C)c(=O)n(C)c1=O -12%
Cc1cc2ccccc2n1CCNC(=O)C1CCCC1 0.5%
Cc1ccc(S(=O)(=O)NCCn2c(C)cc3ccccc32)cc1 13.5%
CCOc1ccc(NS(=O)(=O)c2ccc(OC)c(C)c2)cc1 -20.6%
O=C(Nc1nc(-c2ccccc2)c(-c2ccccc2)s1)c1ccc(S(=O)(=O)N2CCCC2)cc1 8.7% [this sample at 5 µg/mL]
Cc1ocnc1C(=O)Nc1ccc(Cl)cc1 -10.1%
CC(=O)C12c3ccccc3C(c3ccccc31)C1C(=O)NC(=O)C12 (stereo not drawn) -14.2% [this sample at 5 µg/mL]
CCOc1ccc(N(CC(=O)Nc2ccc(Br)cc2)S(=O)(=O)c2ccc(SC)cc2)cc1 -3.8% [this sample at 5 µg/mL]
Cc1cc(C)n2nc(SC3CCCCN(C(=O)c4ccc(F)cc4)C3=O)nc2n1 (stereo not drawn) -9.7%
c1ccc(-c2cn3nc4c(nc3n2)CCCC4)cc1 5.2%
Cc1nn2cc(-c3ccccc3)nc2s1 -24.1%
Cc1cc(=O)[nH]c(SCCOc2ccccc2C)n1 -0.8% [this sample at 5 µg/mL]
CC1CC(C)CN(C(=O)CSc2nnc(-c3ccc(F)cc3)o2)C1 (stereo not drawn) 8.1%
Cc1ccc(NC(=O)/C(=C\c2ccc([N+](=O)[O-])cc2)NC(=O)c2ccccc2)cc1 -12.9%
Cc1ccc(C(=O)N/C(=C\c2ccc([N+](=O)[O-])cc2)C(=O)NCCc2ccccc2)cc1 1.8%
COc1ccc(NC(=O)/C=C/c2ccccc2Cl)c([N+](=O)[O-])c1 -10.9% [this sample at 5 µg/mL]
CC1=N/C(=C\c2ccc([N+](=O)[O-])cc2)C(=O)N1c1ccc(Br)c(C)c1 40.9%
CC1=N/C(=C\c2ccc([N+](=O)[O-])cc2)C(=O)N1c1ccc(Cl)cc1 22.2%
O=C(COc1ccccc1)Nc1ccc(S(=O)(=O)N2CCOCC2)cc1 5.4%
C=C(C)Cn1c(COc2ccccc2)nnc1SCC(=O)O 1.1%
O=C(/C(=C/c1ccccc1[N+](=O)[O-])c1nc2ccccc2[nH]1)c1ccccc1 9% [this sample at 5 µg/mL]
CCOC(=O)c1cc(-c2ccc(C=C3C(=O)N(C)C(=O)N(C)C3=O)o2)ccc1Cl 11% [this sample at 5 µg/mL]
Cc1ccc(N2C(=O)/C(=C\c3ccc(-c4ccc(Cl)c(C(=O)O)c4)o3)C(=O)NC2=S)cc1 -13.7% [this sample at 5 µg/mL]
O=C1NC(=O)N(c2ccc(Cl)cc2)C(=O)/C1=C/c1ccc(-c2ccc(Cl)c(C(=O)O)c2)o1 -6.4% [this sample at 5 µg/mL]
CN1C(=O)C(=Cc2ccc(-c3ccc(Cl)c(C(=O)O)c3)o2)C(=O)N(C)C1=O 12.8% [this sample at 5 µg/mL]
COc1ccc(/C=C/C(=O)Nc2cccc([N+](=O)[O-])c2)cc1Br 1.9% [this sample at 5 µg/mL]
COC(=O)c1cccc(NC(=O)COC(=O)CSc2nc(C)cc(C)n2)c1 -9.9%
Cn1c(SCCOc2ccc(Cl)cc2)nnc1-c1ccncc1 13%
Cc1ccc(CNc2oc(C)nc2C#N)cc1 -0.9%
O=C(NCCOc1ccccc1F)c1cccc2ccccc12 -0.6% [this sample at 5 µg/mL]
COC(=O)c1ccc(Cn2cnc3c(cnn3-c3ccc(F)cc3)c2=O)o1 9.4%
Cc1sc(NC(=O)CSc2nnc(C)c(=O)[nH]2)c(C#N)c1C -25.1%
Cc1ccc(OCc2nnc(SCC(=O)Nc3sc(C)c(C)c3C#N)n2C)cc1 -5.2%
Cc1ccc(/C=C/C2=Cc3c(sc(NC(=O)CSc4n[nH]c(N)n4)c3C#N)C(C)(C)C2)o1 44.8%
CCOc1ccc(NC(=O)CSc2nc(C)c3c(c2C#N)CCCC3)cc1 -14.6%
COc1cc(C2N(c3ccc(Cl)c(Cl)c3)C(=O)C3CCCN32)cc(OC)c1OC (stereo not drawn) -1.5%
